The text below walks through data of PubChem BioAssay.

Where “and” joins values, the source holds several entries; their conditions need not be identical. Equal values may be shown once. Calls of active or inactive are those of the source.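 How the source made its calls, unless noted: active means compounds whose cell count with miR-34 switched on is under 0.7 times the count with it off; inactive means the rest.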

By viability is commonly meant the share of living cells, or the viability signal relative to a control. In general, inhibition refers to the relative decrease from the control value, in per cent.

The nature of experiment [1]: P. berghei load reduction in hepatocytes – cell-based, HepG2, luciferase luminescence, HepG2 viability, primary screen (AID 624349; in the data active means parasite load remaining mostly below about 12%, no sharp cut-off; inactive means mostly above about 10%;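 further: 100% = mean of DMSO negative control wells on the same plate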). The settings on record: P. berghei liver stage in HepG2, luciferase luminescence, concentration not given here; parasite load remaining: stronger effect = lower value; viability: measured here: HepG2 viability without parasites.
A short description of experiment [2]: EMT-state selective cytotoxicity in co-culture – imaging, PC-3E GFP, TEM4-18 mCherry, primary screen (AID 1345086;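 active means compounds killing one labelled cell type while sparing the other, by normalised counts and ratio limits, not self-fluorescent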;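 on all read-outs here: cells exposed to compound for 72 h before imaging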;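 on red/green cell ratio (normalised): normalised mesenchymal count divided by normalised epithelial count so high means epithelial killing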). The settings on record: PC-3E GFP / TEM4-18 mCherry co-culture, imaging cell counts, at 1 µM; for red/green cell ratio (normalised): actives lie on both sides, counts scaled to control wells, 1 = unselective.
Experiment [3] is described as follows: viability loss with induced miR-34 in A549 – imaging, A549 dox-inducible miR-34, nuclei and caspase counts, primary screen (AID 1347080). The settings on record: A549 miR-34 inducible, Hoechst nuclei count, 48 h.
Experiment [4] is described as follows: MELAS cybrid and Rieske KO viability enhancers – cell-based, MELAS cybrids, Rieske KO mouse fibroblasts, CellTiter-Glo, primary screen (AID 1508586;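 active means mean z-score across replicates of 1.96 or higher in either the MELAS or the Rieske mutant cell line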;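 further: z relative to plate mean and SD of compound and empty wells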). The settings on record: low glucose. In general terms: ATP-based viability assays read luminescence as a measure of living cells.
Experiment [5] addresses NAD(+) hydrolase SARM1 (Homo sapiens) (UniProt Q6SZW1). The experiment is described as follows: blocking NAD cleavage by SARM1 SAM-TIR – cell lysate, NAD-Glo luminescence (AID 1508614;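 active means compound whose remaining NAD level is above about 45 nM, limit read from the data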). The settings on record: SAM-TIR HEK293T lysate NADase, at 1 µM, stronger effect = higher value.
Experiment [6] addresses Mitogen-activated protein kinase 7 (Homo sapiens) (UniProt Q13164). As to the kind of experiment: Gal4-ERK5 driven luciferase induction – cell-based, HTS, primary screen (AID 1508626;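 active means luciferase signal above three times the same-plate solvent-only control wells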;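 further: luciferase driven by Gal4-ERK5 fusion binding five Gal4 sites before minimal TATA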). The settings on record: HeLa Gal4-ERK5 transactivation, 18 h, at 5 µM, stronger effect = higher value.
Experiment [7] in a line: galactose survival enhancers in mitochondrial complex I cybrids – cell-based, galactose medium, ATP luminescence, primary screen (AID 1645843;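 active means z-score of at least 1.8 in each of two replicates, scored against plate mean and spread of sample wells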;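 further: positive z means more ATP and so rescue of galactose-driven cybrid death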). The settings on record: complex I mutant cybrid cells, 72 h, stronger effect = higher value.
The nature of experiment [8]: compounds altering circadian rhythm period length – cell-based, LOPAC library, luminescence reporter (AID 2774; call rule not given here;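 further: values are relative to mean of DMSO wells on each plate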). The settings on record: circadian reporter cells, at 7 µM, actives lie on both sides.
Experiment [9] deals with Hepatitis C virus NS3 helicase. The experiment is described as follows: blockers of NS3h binding to ssDNA – biochemical, fluorescence polarization, LOPAC1280 library, primary screen (AID 687035; in the data active means inhibition above about 37%). The settings on record: Purified HCV NS3 helicase, Cy5-dT15 ssDNA binding fluorescence polarization; stronger effect = higher value; concentration not given here. Background: Polarisation of emitted light reports the rotation of a fluorescent probe.

Experiment [10] can be described thus: compounds altering Cy5-DNA-NS3h complex signal – biochemical, LOPAC1280, artefact control for HCV NS3 helicase inhibitor project (AID 687037; call rule not given here). The settings on record: Cy5-DNA-NS3h complex fluorescence interference counterscreen. For orientation: A counterscreen serves to expose hits that act by an unwanted route or on another target.
Experiment [11] is described as follows: blockers of cellular phospholipid synthesis – cell-based, LOPAC library, screen 4, primary screen (AID 1347384; call rule not given here). The settings on record: animal cells, phospholipid biosynthesis inhibition screen; at 10 µM.
The mark [12] stands for this setting: measured here: epithelial PC-3E GFP cell survival.
Setting [13] is: measured here: mesenchymal TEM4-18 mCherry cell survival.
[14] abbreviates: stronger effect = lower value, cell number ratio, induced over uninduced.
The mark [15] stands for this setting: measured here: relative caspase fold change +Dox/-Dox.
[16] abbreviates: measured here: total cells with miR-34 induction, stronger effect = lower value.
[17] abbreviates: measured here: total cells without miR-34 induction.
Where [18] appears, read: MELAS cybrid survival, CellTiter-Glo 48 h, stronger effect = higher value.
[19] abbreviates: Rieske KO mouse fibroblast survival, CellTiter-Glo 72 h.

Sequence of NAD(+) hydrolase SARM1 (Homo sapiens) (Q6SZW1 whole entry, looked up, the tested form may be a part): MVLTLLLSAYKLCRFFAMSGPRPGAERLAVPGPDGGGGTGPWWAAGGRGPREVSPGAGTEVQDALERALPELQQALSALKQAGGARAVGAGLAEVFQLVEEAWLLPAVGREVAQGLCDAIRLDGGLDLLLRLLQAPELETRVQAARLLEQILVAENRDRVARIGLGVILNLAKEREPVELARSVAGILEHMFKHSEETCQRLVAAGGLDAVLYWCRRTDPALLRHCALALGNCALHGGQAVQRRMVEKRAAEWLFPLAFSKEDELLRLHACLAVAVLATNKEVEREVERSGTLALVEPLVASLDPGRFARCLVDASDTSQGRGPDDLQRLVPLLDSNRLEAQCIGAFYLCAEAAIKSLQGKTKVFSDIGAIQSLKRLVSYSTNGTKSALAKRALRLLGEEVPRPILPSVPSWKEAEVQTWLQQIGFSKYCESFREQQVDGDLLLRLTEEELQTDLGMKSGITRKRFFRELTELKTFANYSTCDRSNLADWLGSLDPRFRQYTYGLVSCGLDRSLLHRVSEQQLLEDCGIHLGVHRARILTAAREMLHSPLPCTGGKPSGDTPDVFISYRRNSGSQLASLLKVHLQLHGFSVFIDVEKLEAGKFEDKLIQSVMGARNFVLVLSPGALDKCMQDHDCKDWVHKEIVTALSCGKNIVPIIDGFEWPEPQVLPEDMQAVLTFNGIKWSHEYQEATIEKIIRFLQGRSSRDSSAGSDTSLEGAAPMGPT
Sequence of Mitogen-activated protein kinase 7 (Homo sapiens) (Q13164 whole entry, looked up, the tested form may be a part): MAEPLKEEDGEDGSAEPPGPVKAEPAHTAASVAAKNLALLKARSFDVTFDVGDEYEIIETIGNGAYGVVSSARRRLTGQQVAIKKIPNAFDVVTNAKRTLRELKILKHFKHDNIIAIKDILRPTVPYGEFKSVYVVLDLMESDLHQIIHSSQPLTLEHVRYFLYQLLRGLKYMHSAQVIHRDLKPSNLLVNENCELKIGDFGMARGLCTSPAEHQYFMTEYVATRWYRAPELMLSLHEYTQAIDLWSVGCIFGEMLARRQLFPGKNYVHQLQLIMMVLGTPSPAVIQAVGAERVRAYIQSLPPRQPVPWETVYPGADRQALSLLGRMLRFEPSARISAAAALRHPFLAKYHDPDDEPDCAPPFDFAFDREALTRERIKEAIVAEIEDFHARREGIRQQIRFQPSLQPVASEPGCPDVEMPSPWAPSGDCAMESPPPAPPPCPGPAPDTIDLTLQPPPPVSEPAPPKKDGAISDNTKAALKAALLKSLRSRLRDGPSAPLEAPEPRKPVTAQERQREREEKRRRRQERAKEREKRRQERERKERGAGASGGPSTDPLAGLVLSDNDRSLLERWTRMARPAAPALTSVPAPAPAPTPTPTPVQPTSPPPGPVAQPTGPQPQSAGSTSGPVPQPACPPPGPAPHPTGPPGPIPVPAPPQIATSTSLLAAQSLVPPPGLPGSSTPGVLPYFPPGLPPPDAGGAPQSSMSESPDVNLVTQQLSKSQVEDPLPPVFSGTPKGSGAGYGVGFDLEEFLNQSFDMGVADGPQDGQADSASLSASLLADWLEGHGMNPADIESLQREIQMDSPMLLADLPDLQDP

As for `CC1(C)S[C@@H]2[C@H](NC(=O)COc3ccccc3)C(=O)N2[C@H]1C(=O)O`, the parasite load remaining in [1] is 89.7% (inactive) and 64.4% (inactive) and 28.3% (inactive). For the same compound, in experiment [1], the viability is 71.1% and 91.3% and 70.5%. Further, the red/green cell ratio (normalised) in experiment [2] was 1.2 (inactive). Further, the normalised cell number in [2] (setting [12]) stood at 0.81; in experiment [2] (setting [13]), 0.98. Further, the fold change was 0.943 (inactive) and 0.879 (inactive) in experiment [3] (setting [14]); 0.921 and 0.998 in [3] (setting [15]). The cell count in [3] (setting [16]) is 11800 and 10100; in [3] (setting [17]), 12500 and 11500. In addition, the z-score is 0.0944 (inactive) in [4] (setting [18]), 0.173 in experiment [4] (setting [19]) and 0.895 (inactive) in experiment [7]. The remaining NAD in experiment [5] is 10 nM (inactive). Moreover, the luciferase signal in experiment [6] was 64 AU (inactive).

As to `CC1=CC(=O)NS(=O)(=O)O1`, the red/green cell ratio (normalised) in experiment [2] was 1.16 (inactive). The normalised cell number came to 0.89 in experiment [2] (setting [12]) and 1.03 in experiment [2] (setting [13]). For the same compound, the fold change was 0.852 (inactive) and 0.934 (inactive) in experiment [3] (setting [14]); 0.799 and 0.672 in [3] (setting [15]). The cell count in experiment [3] (setting [16]) was 7390 and 8400; in experiment [3] (setting [17]), 8680 and 8990. The z-score was -0.393 (inactive) in experiment [4] (setting [18]) and -0.0842 in [4] (setting [19]). Also, in [5], the remaining NAD is 10 nM (inactive).

Take `CCOC(=O)CC(=O)N1CCSC1COc1ccccc1OC` (stereo not drawn): the red/green cell ratio (normalised) in experiment [2] was 1.03 (inactive). Further, the normalised cell number was determined as 0.9 in experiment [2] (setting [12]) and 0.93 in experiment [2] (setting [13]). Moreover, the fold change was 0.901 (inactive) and 0.963 (inactive) in experiment [3] (setting [14]); 1.01 and 0.429 in experiment [3] (setting [15]). Besides, the cell count was 7560 and 7640 in [3] (setting [16]); 8380 and 7930 in experiment [3] (setting [17]). Also, the results for the z-score in [4] (setting [18]) and in experiment [4] (setting [19]) were -0.272 (inactive) and -0.0679, respectively. For the same compound, the remaining NAD in experiment [5] is 10 nM (inactive).

As to `Nc1nc(NC2CC2)c2ncn(C3C=C[C@@H](CO)C3)c2n1` (stereo partly drawn), the red/green cell ratio (normalised) in experiment [2] is 1.14 (inactive). The normalised cell number in experiment [2] (setting [12]) stood at 1.1; in experiment [2] (setting [13]), 1.26. Moreover, the fold change was 0.995 (inactive) in experiment [3] (setting [14]) and 0.706 in [3] (setting [15]). Moreover, the cell count in [3] (setting [16]) turned out to be 8880; in experiment [3] (setting [17]) it was 8920.

`CN1CCN(C(c2ccccc2)c2ccc(Cl)cc2)CC1` (stereo not drawn): in [1], the parasite load remaining was 76% (inactive) and 58.1% (inactive). The viability in [1] was 93.1% and 88.3%. Moreover, the red/green cell ratio (normalised) in experiment [2] was 1.15 (inactive). Besides, the values for the normalised cell number in experiment [2] (setting [12]) and in experiment [2] (setting [13]) were 1.09 and 1.26, respectively. Also, the fold change in experiment [3] (setting [14]) is 0.825 (inactive) and 0.923 (inactive); in [3] (setting [15]), 1.22 and 0.572. Besides, the cell count in experiment [3] (setting [16]) is 7440 and 10400; in [3] (setting [17]), 9010 and 11300. The z-score was 0.513 (inactive) in experiment [4] (setting [18]) and 1.23 in experiment [4] (setting [19]). Besides, in [5], the remaining NAD was 10 nM (inactive). Besides, the luciferase signal in experiment [6] was 100 AU (inactive).

Turning to `NCCCNCCCCNCCCN`, in experiment [8], the period change was -0.16 h (inactive). In addition, the inhibition in [9] was -1% (inactive). For the same compound, the fluorescence ratio (interference) in experiment [10] is 1 (inactive). Besides, in experiment [2], the red/green cell ratio (normalised) is 1.05 (inactive). In addition, the normalised cell number in [2] (setting [12]) was 0.96; in experiment [2] (setting [13]), 1. For the same compound, the fold change in experiment [3] (setting [14]) was 0.928 (inactive); in experiment [3] (setting [15]) it was 0.993. Besides, the figures for the cell count in experiment [3] (setting [16]) and in experiment [3] (setting [17]) were 10300 and 11100, respectively. For the same compound, the outcome in experiment [11] was inactive. In addition, the z-score in experiment [7] was -0.2 (inactive).

As for `CC(=O)[C@H]1CCC2C3CC=C4C[C@@H](OC(=O)CCC(=O)O)CC[C@]4(C)C3CC[C@@]21C` (stereo partly drawn), the red/green cell ratio (normalised) in experiment [2] is 0.87 (inactive). The values for the normalised cell number in experiment [2] (setting [12]) and in [2] (setting [13]) were 1.07 and 0.93, respectively. Moreover, the fold change in experiment [3] (setting [14]) is 0.903 (inactive); in [3] (setting [15]) it was 0.914. The cell count in experiment [3] (setting [16]) came to 8450; in [3] (setting [17]), 9360.
